# Experimental data taken from PubChem BioAssay (Tox21).
# Results filed as inconclusive are left out. Unmarked numbers belong to inactive results. Calls of active or inactive are those of the source. Calls come from the whole dose curve; as a rule, active = well fitted inhibition curve with a large enough effect in the repeat runs; inconclusive = weak or mixed curves; inactive = flat fitted curve, though single readings scatter.
# Target: Luciferin 4-monooxygenase (Photinus pyralis) (UniProt P08659)
# Assay: qHTS assay to identify small molecule inhibitors of firefly luciferase (AID 1224835); note: nearly all actives have a fitted effect of over 25% in size
# Details: purified P. pyralis luciferase, luminescence inhibition; series mostly up to 115 µM; activity change, negative = inhibition: at the top concentration
# Excerpt: U.S. Tox21 Program National Center for Advancing Translational Sciences [NCATS] NIH Chemical Genomics Center [NCGC] U.S. Environmental Protection Agency [EPA] National Institutes of Environmental Health Sciences [NIEHS] National Toxicology Program [NTP] U.S. Food and Drug Administration [FDA] Tox21 Assay Overview: Firefly (Photinus pyralis) luciferase is one of the most commonly used transcriptional reporters. Firefly luciferase reporter-gene assays are generally considered one of the most sensitive assay types (Wood, 1995; Wood, 1998). However, it was initially observed, in 1991, by Thompson et al., that compounds that resemble the substrates of firefly luciferase (FLuc) can act as competitive inhibitors of the enzyme, and that these compounds, upon interaction with luciferase in the cell, can actually stabilize the protein and increase its half-life. Previous profiling work by other groups to determine the prevalence of compounds that affect FLuc enzymatic activity (PubChem AID 411) identified that ~3% of the MLSMR library (then at ~72K) inhibited FLuc. […] Thus the Tox21 10K library is profiled for activity against FLuc using a biochemical assay of purified FLuc and KM concentrations of FLuc substrates (D-luciferin and ATP).
# These assay plates were then treated with 23nL of compound or DMSO using a Kalypsys pin tool, which allows for delivery of a 6-point interplate titration of each compound to the assay plate (quantitative HTS.) 1 uL of firefly luciferase mix (containing 50 mM Tris acetate, pH 7.6, 0.04 uM P. pyralis luciferase, 0.01% Tween, 0.05% BSA and dH2O) was then delivered by FRD to each well. Luciferase activity was then measured using a ViewLux CCD imager.
# % is set by controls: 0 for no effect and ±100 for the full control effect.
# Luciferin 4-monooxygenase (Photinus pyralis), sequence (P08659 whole entry, looked up): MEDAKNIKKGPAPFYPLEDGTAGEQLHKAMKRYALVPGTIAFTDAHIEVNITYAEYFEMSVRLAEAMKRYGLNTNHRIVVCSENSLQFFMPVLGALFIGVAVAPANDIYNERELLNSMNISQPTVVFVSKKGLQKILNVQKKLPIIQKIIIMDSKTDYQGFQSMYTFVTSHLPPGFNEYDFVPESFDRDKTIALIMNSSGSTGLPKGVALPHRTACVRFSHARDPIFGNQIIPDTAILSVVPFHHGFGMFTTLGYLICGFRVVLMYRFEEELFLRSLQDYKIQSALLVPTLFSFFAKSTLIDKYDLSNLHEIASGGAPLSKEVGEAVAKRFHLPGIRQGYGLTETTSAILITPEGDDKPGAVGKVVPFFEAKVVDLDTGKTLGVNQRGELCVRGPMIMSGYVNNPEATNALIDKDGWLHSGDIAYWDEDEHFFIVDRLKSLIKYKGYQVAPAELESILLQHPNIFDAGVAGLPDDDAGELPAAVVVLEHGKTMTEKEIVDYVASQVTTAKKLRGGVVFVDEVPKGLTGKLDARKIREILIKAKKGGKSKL
SMILES,Potency,"activity change, negative = inhibition"
COc1ccc(N=[N+]([O-])c2ccc(OC)cc2)cc1,222 nM (active),–
O=C(CCOCCOCCOCCOCCC(=O)Nc1c(I)cc(I)c(C(=O)O)c1I)Nc1c(I)cc(I)c(C(=O)O)c1I,–,3.33% [at 52.9 µM]
Cc1ccc(Nc2ccc(O)c3c2C(=O)c2ccccc2C3=O)cc1,–,-6.77%
O=S(=O)(O)c1ccccc1O,–,0.181%
CC(C)COC(=O)C(C)C,–,4.29%
CO[Si](OC)(OC)OC,–,0.354%
CC(=O)c1ccc(C)cc1,–,1.46%
CCCCCCCCCCC1CO1 (stereo not given),–,-1.35%
CCCCCC[C@@H](CCC)C(=O)O,–,-5.37% [at 52.9 µM]
CCc1cc(S(=O)(=O)O)c2cc(C(C)C)cccc1-2,–,-8.63% [at 52.9 µM]
Fc1ccccc1-c1ccccc1,–,2.03%
COc1ccc(NC(C)=O)cc1,–,-1.35%
CCCCCCC(CCCCCCCCCCC(=O)OCC(COC(C)=O)OC(C)=O)OC(C)=O (stereo not given),–,3.34% [at 52.9 µM]
O=C(O)C(O)[C@H](O)[C@@H](O)[C@H](O)[C@H](O)CO (stereo not given in full),–,0.531%
CC/C=C\CCCCO,–,-0.709%
CC(C)(O)C(=O)c1ccc(OCCO)cc1,–,4.03%
CCCCCCC(=O)OCC,–,1.26%
CC(C)c1cccc(C(C)C)c1N,–,-0.375%
CSc1ccc(C=O)cc1,–,-1.49%
CSc1nc(NC2CC2)nc(NC(C)(C)C)n1,–,1.37%

SMILES,Potency,"activity change, negative = inhibition"
CCN1CCN(c2cc3c(cc2F)c(=O)c(C(=O)O)cn3C2CC2)CC1,–,0.755% [at 52.9 µM]
CCCCCN(CCCCC)C(=O)C(CCC(=O)O)NC(=O)c1ccc(Cl)c(Cl)c1 (stereo not given),–,-3.46% [at 52.9 µM]
CC(C)c1ccc2oc3nc(N)c(C(=O)O)cc3c(=O)c2c1,275 nM (active),–
CC(C)CCCC(C)NCCC(C)C (stereo not given),–,-0.648% [at 52.9 µM]
O=c1[nH]c(=O)n([C@H]2O[C@H](CO)[C@@H](O)[C@@H]2O)cc1/C=C\Br,–,0.763% [at 52.9 µM]
OCC(O)[C@@H](O)[C@H](O)[C@H](O)CO[C@H]1O[C@H](CO)[C@@H](O)[C@H](O)[C@H]1O (stereo not given in full),–,3.01%
CCC(=O)Nc1cccc(N)c1,–,0.647%
Nc1nc2c(ncn2CCC(CO)CO)c(=O)[nH]1,–,-1.41% [at 52.9 µM]
C=CC(=O)OCCCCCC,–,0.109%
Cc1onc(-c2ccccc2)c1-c1ccc(S(N)(=O)=O)cc1,–,-1.99% [at 52.9 µM]
CC(C)COC(=O)c1ccccc1O,–,-8.84%
CCn1c(=O)c2c(nc(/C=C/c3ccc(OC)c(OC)c3)n2C)n(CC)c1=O,–,-9.23% [at 52.9 µM]
NC(CS)C(=O)O (stereo not given),–,2.97% [at 52.9 µM]
CC(=O)N[C@@H](CCC(N)=O)C(=O)O,–,1.48% [at 52.9 µM]
C1CCCCCCCCCCC1,–,-7.22% [at 23.6 µM]
[O-][N+](=Nc1ccccc1)c1ccccc1,11300 nM (active),–
C[C@H](O)C(=O)Nc1c(I)c(C(=O)NC(CO)CO)c(I)c(C(=O)NC(CO)CO)c1I,–,-0.81% [at 52.9 µM]
C=C(C)[C@@H]1CCC2=CC(=O)C[C@@H](C)[C@]2(C)C1,–,3.79%
COCc1ccc(COC)cc1,–,-2.61%
CC(C)(C)CC(C)(C)N,–,0.463%
